Measurements: PubChem BioAssay (NCI)
The panel holds about 79,000 compounds, 15% with a hit somewhere; the sample as a whole holds those more often. No stated cut-off is given here; in the data, active means growth inhibition above about 70%; inactive means the rest.

What was measured:
[1] = NCI Yeast Anticancer Drug Screen. Data for the rad50 strain (AID 155);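 further: 0% = growth of vehicle-only cultures of the same strain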; settings: S. cerevisiae rad50 strain growth inhibition; at 50.0 µM; active compounds read high
Summary of the method: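 DNA repair mutant yeast, compound exposure, growth read-out; inhibition is taken relative to vehicle.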

[2] = NCI Yeast Anticancer Drug Screen. Data for the mec2-1 strain (AID 157); settings: S. cerevisiae mec2-1 strain, at 50.0 µM, active compounds read high
Summary of the method: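 Cells of the genetically defined mec2-1 yeast strain are incubated with test compound. Inhibition of growth is calculated against vehicle-treated controls.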

[3] = NCI Yeast Anticancer Drug Screen. Data for the sgs1 mgt1 strain (AID 161);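 further: 0% = growth of cultures given vehicle only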; settings: S. cerevisiae sgs1 mgt1 strain, at 50.0 µM, active compounds read high
Summary of the method: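 Inhibition of yeast growth, normalised to vehicle-treated controls, is reported for a strain bearing genetic alterations in DNA damage repair.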

[4] = NCI Yeast Anticancer Drug Screen. Data for the cln2 rad14 strain (AID 165);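 further: 0% = growth equal to vehicle treated cultures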; settings: S. cerevisiae cln2 rad14 strain, at 50.0 µM, active compounds read high
Summary of the method: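 The screen exposed genetically defined yeast (cln2 rad14) to test compounds and scored growth inhibition relative to vehicle-treated controls.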

[5] = NCI Yeast Anticancer Drug Screen. Data for the bub3 strain (AID 167); settings: S. cerevisiae bub3 mutant strain, at 50.0 µM, active compounds read high
Summary of the method: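 In this screen, a yeast mutant lacking normal mitotic checkpoint function is challenged with compound. Relative growth versus vehicle gives the inhibition value.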

[6] = NCI Yeast Anticancer Drug Screen. Data for the mlh1 rad18 strain (AID 175); settings: S. cerevisiae mlh1 rad18 strain growth inhibition; at 50.0 µM; active compounds read high
Summary of the method: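 Compound-treated yeast growth, normalised to vehicle controls. Strain bears defined DNA repair mutations.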

Measured: growth inhibition

O=C(O)/C=C/c1ccc(S(=O)(=O)F)cc1
inactive: [1] 36.4% | [2] -16% | [3] 16.6% | [4] 15.9% | [5] 34% | [6] 20.6%

c1ccc(N2CCNCC2)cc1
inactive: [1] -11.3% | [2] 4.45% | [3] -27.2% | [4] -28.6% | [5] -0.8% | [6] -1.5%

Cn1cc([N+](=O)[O-])c([N+](=O)[O-])c1
inactive: [1] -3.8% | [2] 2.5% | [3] -11.6% | [4] -74.8% | [5] -6.3% | [6] 0.85%

CC(=O)Nc1ccc2c(c1)C(=O)c1cc(NC(C)=O)ccc1-2
inactive: [1] 24.4% | [2] -10.1% | [3] -13.6% | [4] 1.55% | [5] -2.75% | [6] -7.5%

C[N+](C)([O-])CCNC(=O)c1cc(N(CCCl)CCCl)c([N+](=O)[O-])cc1[N+](=O)[O-]
inactive: [1] -7.55% | [2] -35% | [3] -3.9% | [4] -63.5% | [5] -4.95% | [6] -11.8%

CC1(C)CN=C(NN=C(/C=C/c2ccc(C(F)(F)F)cc2)/C=C/c2ccc(C(F)(F)F)cc2)NC1
inactive: [1] 21.6% | [2] 10.4% | [3] 15.3% | [4] 20.2% | [5] 32.2% | [6] 46.8%

CC(O)C[As](=O)(O)c1cccc(Cl)c1 (stereo unspecified)
inactive: [1] 2.05% | [2] 33.9% | [3] 10.3% | [4] -0.7% | [5] 37.5% | [6] 39.5%

CNc1ccccc1C(=O)O
inactive: [1] -19.8% | [2] -7.3% | [3] 10.5% | [4] -9.75% | [5] -12.2% | [6] 3.15%

[Cl][Rh]([Cl])([Cl])[Cl].[NH-]CC[NH-]
inactive: [1] 17.2% | [2] 15% | [3] 15.7% | [4] -17.4% | [5] -9.95% | [6] 8.55%

ClCCN(CCCl)c1ccc(/C=N/c2nc(-c3ccccc3)cs2)cc1
inactive: [1] 45.6% | [2] 27.9% | [3] 65.4% | [4] 47.4% | [5] -1.75% | [6] 60.9%

CCCC(OP(=S)(OCC)OCC)c1ccc(Cl)cc1 (stereo unspecified)
inactive: [1] -22.5% | [2] -1.5% | [3] 2.9% | [4] -32.3% | [5] 39% | [6] -1.15%

O=C1NC(=O)C(Cc2ccc3c(c2)OCO3)C(=O)N1
inactive: [1] -6.05% | [2] -9.5% | [3] 4.95% | [4] -62.9% | [5] 7.35% | [6] 8.15%

CNC(Cc1ccccc1)c1ccc(O)c(OC)c1 (stereo unspecified)
inactive: [1] -0.5% | [2] -15.6% | [3] -7.35% | [4] -35% | [5] 5.05% | [6] 0.75%

Cc1ccc2c(c1)C(=S)N1CSCC1c1nncn1-2 (stereo unspecified)
inactive: [1] 30.6% | [2] 30% | [3] 28.9% | [4] 20.9% | [5] 13.4% | [6] 35.8%

C=[CH][Sn]([CH]=C)([c]1ccccc1)[c]1ccccc1
inactive: [1] -7.5% | [2] -12.8% | [3] -14.2% | [4] -0.65% | [5] -26.8% | [6] 12.3%

N=Cc1c(O)[nH]c(=O)[nH]c1=O
inactive: [1] 1.4% | [2] 8.75% | [3] 3.45% | [4] -10.4% | [5] 0.65% | [6] -0.8%

N.N.N.N.N.N.O=N[O-].[Br-].[Co+3].[Co+3].[OH3+].[OH3+]
inactive: [1] 7.15% | [2] 9.25% | [3] -15.4% | [4] 15.9% | [5] 6.25% | [6] -7.9%

COC(=O)C1C(O)CC2CCC1[N+]2(C)C (stereo unspecified)
inactive: [1] 3.3% | [2] 5.8% | [3] 12.4% | [4] 2.05% | [5] 36.9% | [6] -6.8%

OCCN1CCN(c2cccc(Cl)c2)CC1
inactive: [1] -7.5% | [2] -12.7% | [3] -34.6% | [4] -11.1% | [5] -8.05% | [6] -4.8%

NC(c1ccccc1)C(O)c1ccc(O)cc1 (stereo unspecified)
inactive: [1] 19.4% | [2] 12.3% | [3] 10.1% | [4] -10.6% | [5] 1.05% | [6] -8.35%

COC(=S)NP(=O)(NC(=S)OC)NC(=S)OC
inactive: [1] 11.7% | [2] -3.4% | [3] 9.65% | [4] -35% | [5] -1.95% | [6] 8.25%
